Hits are enriched below; roughly 18% of the tested compounds scored in any of these assays.
HepG2 tox: HepG2 cytotoxicity, counter-screen for TGF-b inhibitors | HepG2 CAGA-GFP viability, ATP luminescence, 18 h | Potency, µM (top dose mostly 46.1 µM), for the others: top-dose activity change, negative = cytotoxicity, most hits filed as cytotoxic | 410,000 tested, 0.76% active | AID 588856; also: potency is read from the fitted curve at half-maximal effect
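HepG2 CAGA-GFP cells (1000/well, DMEM with 1% FBS) received compound, then TGF-beta at 500 pg/mL final, and were incubated 18 hours at 37 degrees C. Viability was read by CellTiter-Glo luminescence. Media-only wells were set as complete cell-killing and DMSO as no toxicity.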
DT40 TDP1 CPT: growth inhibition of DT40 Tdp1-/-;hTDP1 cells with camptothecin (screen for TDP1 inhibitors); Potency, µM (titrated, usually from 46.2 µM), for the others: at the top dose activity change, negative = growth inhibition, hits mostly inhibitors; chicken DT40 Tdp1-/-;hTDP1 cells + 20 nM CPT, ATP luminescence, 48 h; AID 686979; 420,000 tested, 12% active; also: potency is read from the fitted curve at half-maximal effect; % is scaled to controls: 0 for no effect and ±100 for the full control effect; nearly all actives have a fitted effect of over 55% in size
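Chicken DT40 Tdp1-/- cells complemented with human TDP1, 400 cells/well, exposed to compounds plus 20 nM camptothecin for at least 48 h at 37 C; viability read as ATP content by CellTiter-Glo luminescence.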
TDP1 block: inhibitors of human tyrosyl-DNA phosphodiesterase TDP1; Q9NUW8; recombinant TDP1, AlphaScreen DNA substrate cleavage; Potency, µM (titrated, usually from 130 µM), without a hit: top-dose activity change, negative = inhibition, most hits filed as inhibitors; 350,000 tested, 0.28% active; AID 485290; also: potency is read from the fitted curve at half-maximal effect; % is scaled to controls: 0 for no effect and ±100 for the full control effect; nearly all actives have a fitted effect of over 40% in size
Target sequence (Q9NUW8 whole entry, looked up): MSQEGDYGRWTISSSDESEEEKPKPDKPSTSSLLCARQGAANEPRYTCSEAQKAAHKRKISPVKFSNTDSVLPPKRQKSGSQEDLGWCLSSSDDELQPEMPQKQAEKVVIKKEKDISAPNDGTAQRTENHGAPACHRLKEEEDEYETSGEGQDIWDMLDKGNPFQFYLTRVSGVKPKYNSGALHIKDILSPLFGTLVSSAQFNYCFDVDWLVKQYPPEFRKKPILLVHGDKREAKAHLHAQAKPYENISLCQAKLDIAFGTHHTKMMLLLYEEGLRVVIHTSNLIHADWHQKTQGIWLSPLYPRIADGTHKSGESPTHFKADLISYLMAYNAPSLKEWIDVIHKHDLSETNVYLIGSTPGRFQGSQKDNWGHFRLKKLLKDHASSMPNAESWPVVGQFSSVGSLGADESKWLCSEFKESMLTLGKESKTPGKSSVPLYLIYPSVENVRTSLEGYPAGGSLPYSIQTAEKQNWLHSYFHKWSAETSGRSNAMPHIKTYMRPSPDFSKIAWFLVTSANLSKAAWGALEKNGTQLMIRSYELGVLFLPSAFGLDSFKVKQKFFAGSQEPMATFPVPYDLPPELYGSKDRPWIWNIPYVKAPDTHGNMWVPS
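AlphaScreen read-out: signal falls as enzyme removes the 3' tyrosine-FITC from a 5'-biotinylated DNA oligo (15 nM, 5 min, RT). Enzyme was E. coli-made recombinant Tdp1 at 1 nM, exposed to compound for 15 min beforehand; beads 10 ug/ml, 10 min.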
IL-1B inflam inh: inhibitors of inflammasome signaling (IL-1 beta secretion); THP-1 LPS/ATP IL-1B secretion, AlphaLISA, 16 h; active compounds read low; activity change, % at 57.5 µM; 360,000 tested, 4.7% active; AID 743279; in the data active = activity change below about -50%; inconclusive = mostly about -30% to -49%; also: % is scaled to controls: 0 for no effect and ±100 for the full control effect
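Secreted IL-1B measured by AlphaLISA bead assay after 16 h compound exposure of THP-1 cells; compounds (final up to 57.5 uM) added 1 h before LPS (250 ng/mL) and ATP (1.25 mM) stimulation; lower signal means less secretion.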
TGFb inhibitor: TGF-b pathway inhibition; Potency, µM (highest dose often 46.1 µM), for inactives: at the top dose activity, negative = inhibition, most hits filed as inhibitors; HepG2 CAGA-GFP TGF-b/SMAD3 reporter, GFP fluorescence, 18 h; TGF-beta stimulated, 500 pg/mL final; 410,000 tested, 1.2% active; AID 588855; also: potency is read from the fitted curve at half-maximal effect; % is scaled to controls: 0 for no effect and ±100 for the full control effect; nearly all actives have a fitted effect of over 65% in size
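Inhibition was scored as loss of TGF-beta-induced (500 pg/mL final, 18 hours, 37 degrees C) GFP in HEPG2 cells carrying a CAGA-GFP reporter, in DMEM with 1% FBS. Well GFP was summed per cell; Activity was normalised to unstimulated and stimulated DMSO wells, then concentration-response fitting.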
DT40 TDP1 no CPT: qHTS for Inhibitors of human tyrosyl-DNA phosphodiesterase 1 (TDP1): qHTS in cells in absence of CPT; DT40 Tdp1-/- hTDP1 cells, no CPT, ATP luminescence, 48 h; Potency, µM (series often up to 46.2 µM), without a hit: at the top dose activity change, negative = growth inhibition, most hits filed as inhibitors; 420,000 tested, 15% active; AID 686978, 2013; also: potency is read from the fitted curve at half-maximal effect; % is scaled to controls: 0 for no effect and ±100 for the full control effect; nearly all actives have a fitted effect of over 55% in size
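Cells were dispensed at 400 per well, compounds added by pin tool, plates incubated ≥48 hr at 37 °C, then CellTiter-Glo added for 30 min at room temperature before luminescence reading. Line: DT40 Tdp1-/- complemented with hTDP1; camptothecin omitted.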
Numbers without * were called inactive; [ ] = remark or other dose. Unless noted, calls follow the shape of the dose curve; as a rule, active = well fitted curve in the direction sought with a large enough effect; inconclusive = small, poorly fitted or top-dose-only effect, or another doubt; inactive = no such curve, though single readings can be large; an effect the other way counts as inactive or inconclusive.

What do the screens show for `COc1ccc2c(c1)[C@@]13CCCCC1[C@@H](C2)N(C)CC3` (stereo partly specified)?
DT40 TDP1 CPT: -125%; TDP1 block: 12%[56.1 µM]; DT40 TDP1 no CPT: 16µM*

Results for C/C1=C/C(=O)O[C@@H]2C[C@@H](CC[C@H](C)/C=C\CC1)O[C@@](O)(C1CSC(=O)N1)C2 (stereo partly specified) ?
TDP1 block: 3%

How did CCCCCn1c(=O)c(C(=O)Nc2cccc(C)c2)c(O)c2ccccc21 do in these assays?
HepG2 tox: 0%; DT40 TDP1 CPT: -10%; IL-1B inflam inh: 0; TGFb inhibitor: 7%; DT40 TDP1 no CPT: 4.6µM*

How did COC(=O)C1=C(c2ccc(OCc3ccccc3)cc2)C[C@@H]2CC[C@H]1N2C(=O)NCc1ccc(N(C)C)cc1 do in these assays?
HepG2 tox: 19%; DT40 TDP1 CPT: inconclusive; TDP1 block: 10%; IL-1B inflam inh: 32; TGFb inhibitor: 12%; DT40 TDP1 no CPT: inconclusive

What do the screens show for `O=C(O)CCCC[C@H]1SC[C@H]2NC(=O)N[C@@H]21`?
TDP1 block: 29%[21 µM]

Results for Cn1sc(Cl)cc1=O ?
DT40 TDP1 CPT: 13%; DT40 TDP1 no CPT: -13%

What do the screens show for `COc1cc(CC(C)N)cc(OC)c1OC` (stereo unspecified)?
DT40 TDP1 CPT: 4%[92.5 µM]; DT40 TDP1 no CPT: -6%[92.5 µM]

Results for CCn1ccnc1CN1CCCC(C(=O)c2cc(C)c(OC)c(C)c2)C1 (stereo unspecified) ?
HepG2 tox: -24%; DT40 TDP1 CPT: inconclusive; TDP1 block: 3%; IL-1B inflam inh: -10; TGFb inhibitor: inconclusive; DT40 TDP1 no CPT: 21µM*

How did CNC(=O)O/N=C/C(C)(C)SC do in these assays?
DT40 TDP1 CPT: 15%; TDP1 block: -5%[56.1 µM]; DT40 TDP1 no CPT: 20%

What do the screens show for `CN1CCCN(C(=O)COc2ccccc2)CC1`?
HepG2 tox: 12%; DT40 TDP1 CPT: -6%; IL-1B inflam inh: 12; TGFb inhibitor: -1%; DT40 TDP1 no CPT: 9%

Results for CCOC(=O)C1C2NC(=O)N(Cc3ccccc3)C1(C)Oc1c(OC)cccc12 (stereo unspecified) ?
HepG2 tox: -39%; DT40 TDP1 CPT: -18%; TDP1 block: 5%; IL-1B inflam inh: 22; TGFb inhibitor: -1%; DT40 TDP1 no CPT: -15%

What do the screens show for `C/C=C1/C[N@@+]2(C)CC[C@]34C(=C(C=O)[C@H]1C[C@H]32)Nc1ccccc14`?
DT40 TDP1 CPT: 9%; TDP1 block: -2%; DT40 TDP1 no CPT: -2%

What do the screens show for `CCOC(=O)[C@]12Cc3cc(Cl)ccc3[C@H]1N(CC(=O)OC)C(=O)c1ccccc12`?
DT40 TDP1 CPT: 9.2µM*; DT40 TDP1 no CPT: 4.1µM*

What do the screens show for `CCCc1cc2c(n1Cc1cccc(Cl)c1)C(C)C1CN(C(=O)c3ccccc3)C(C)(C(=O)OC)C21` (stereo unspecified)?
TDP1 block: -3%

How did COC(=O)[C@@H]1C[C@H]1[C@@H](NP(=O)(c1ccccc1)c1ccccc1)c1ccccc1 do in these assays?
HepG2 tox: -62%; DT40 TDP1 CPT: 21µM*; TDP1 block: -3%; IL-1B inflam inh: 70; TGFb inhibitor: 7%; DT40 TDP1 no CPT: inconclusive

Results for O=C1NC(=O)C(CCc2ccncc2)(CCc2ccncc2)C(=O)N1CCc1ccccc1 ?
HepG2 tox: -7%; DT40 TDP1 CPT: -1%; IL-1B inflam inh: 13; TGFb inhibitor: 12%; DT40 TDP1 no CPT: -22%

How did Cc1ccc(-c2nc(CN3C(=O)CN=C(c4ccccc4)c4ccccc43)c(C)o2)cc1 do in these assays?
HepG2 tox: -1%; DT40 TDP1 CPT: inconclusive; TDP1 block: 9%; TGFb inhibitor: -12%; DT40 TDP1 no CPT: 18µM*

How did Cc1[nH]c2ccccc2c1CCCNC1CCCCC1 do in these assays?
HepG2 tox: -21%; DT40 TDP1 CPT: inconclusive; TDP1 block: 2%; IL-1B inflam inh: inconclusive; TGFb inhibitor: 13%; DT40 TDP1 no CPT: 18µM*

Results for C=C(CC1(C(C)NP(=O)(c2ccccc2)c2ccccc2)CC1)c1ccccc1 (stereo unspecified) ?
TDP1 block: 10%

What do the screens show for `Cc1ccc2c(c1Cl)NC(C(=O)O)C1CC(Sc3ccccc3[N+](=O)[O-])C(Cl)C21` (stereo unspecified)?
HepG2 tox: -39%; DT40 TDP1 CPT: -21%; TDP1 block: 2%; IL-1B inflam inh: 18; TGFb inhibitor: 7%; DT40 TDP1 no CPT: 3%

What do the screens show for `CC1CN1P(=O)(Oc1ccc2ccccc2c1)N1CC1C` (stereo unspecified)?
HepG2 tox: 0%; DT40 TDP1 CPT: inconclusive; IL-1B inflam inh: 6; TGFb inhibitor: -23%; DT40 TDP1 no CPT: inconclusive

Results for CCCCCc1nc2c(c(=O)c3ccccc3n2C)c(=O)n1C1CCCCCC1 ?
HepG2 tox: -32%; DT40 TDP1 CPT: 21µM*; TDP1 block: 3%; IL-1B inflam inh: 10; TGFb inhibitor: inconclusive; DT40 TDP1 no CPT: 18µM*

How did CN1CCC(O)(c2ccc(Cl)cc2)C(C(=O)c2ccc(Cl)cc2)C1 (stereo unspecified) do in these assays?
HepG2 tox: -48%; DT40 TDP1 CPT: 2.6µM*; TDP1 block: 3%; IL-1B inflam inh: -15; TGFb inhibitor: inconclusive; DT40 TDP1 no CPT: 2.9µM*

What do the screens show for `COC[C@H]([C@@H](O)[C@@H](O)C(=O)NCC[C@@H](C)c1nc(/C=C/C[C@H]2OC3(C[C@H](O)[C@H]2C)OC([C@@H](C[C@@H](O)[C@@H](C)[C@@H](O)[C@@H](C)/C=C(C)/C(C)=C/C=C/C(C)=C\C#N)OC)[C@@H](OP(=O)(O)O)C3(C)C)co1)N(C)C` (stereo partly specified)?
DT40 TDP1 CPT: 0.0022µM*; TDP1 block: 4%; DT40 TDP1 no CPT: 0.0016µM*

Screening data: PubChem, National Center for Advancing Translational Sciences (NCATS)
